Experimental data reported in the supplement of paper PMC11417369.
± gives the standard deviation of the averaged measurements. In all, about 25,000 sequences were measured (“ln(normalized median fluorescence intensity)”: median about 8.6, highest 2% from about 10 on). The sample as a whole holds a higher share of the highest values than the screen did.

Test system: PfAP2-EXP AP2 domain (GST-tagged)
Experiment: gcPBM binding intensity (ln(normalized median fluorescence intensity)); higher = stronger DNA binding
In short: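 Binding of GST-tagged P. falciparum DNA-binding domains, expressed in E. coli and used at about 25 μg on average, was carried out for 1 h in 1× PBS containing 1% milk, 0.2 mg/ml BSA, 0.5% salmon testes DNA and 0.03% Triton X-100. The target was an Agilent 4 × 180k array of primer-extended double-stranded 36-bp intergenic genomic probes plus negative controls, read with Alexa488 anti-GST antibody at 488 nm. Binding intensity is the highest Masliner-normalised natural-log median intensity across replicate spots of either probe orientation.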

Sequence | gcPBM binding intensity (ln)
AAAAAAAAAAAAAAAAGTACAAAAAAAAAAAAAAAA [XGTACX_site4549] | 8.26 ± 0.057
CTCATAATTTCTGAACGTACGTATTTCTCATTTTTA [XGTACX_site7296] | 8.83 ± 0.44
ACCATACATACATACACACACACACGCATATTTATA [CACACA_site7386] | 9.05 ± 0.6
CATATAAAAGGACACACACACACATATATATATATA [CACACA_site4674] | 10 ± 0.43
TATTTAATTACATGAACACACATTATGTATTTTTAA [CACACA_site2962] | 8.3 ± 0.3
TTGTGTTCTTATTTTTACACCGAAAAATATTAAAAG [CACACA_negctrl_site535] | 8.55 ± 0.29
TTTATATTGTTTTATTGTACATATATATTTATACAT [XGTACX_site6821] | 8.81 ± 0.4
TAACTTCAAAAATCTTGTACATAAATATATAAAACA [XGTACX_site8574] | 8.53 ± 0.44
TATTTTCCATGAGGTAGTACACATTAAAAAATCGTT [XGTACX_site6887] | 8.44 ± 0.29
AAATTAATATTATGTGCATGCACAAAGAGGAACGAC [TGCATGCA_site754] | 10.7 ± 0.18
AAAAAAAAAAAAAAGACACACATATATATATATATA [CACACA_site633] | 10 ± 0.31
ATTATTTATATTATGGTGCATAATTTTGGGTTTCTT | 8.86 ± 0.26
TTATATTTATAAAGGTGTACCTTAAAATGATTTTAC [XGTACX_site3774] | 8.19 ± 0.25
GCAAATATGTTGATATGTACATATATATATATATAT [XGTACX_site445] | 10.2 ± 0.45
AAAAGGATTTTTTATACACACACTAACTAATGTATA [CACACA_site2356] | 8.23 ± 0.43
AAATAAAATAAAATAAAATAAAATAAAATAAAATAA [XGTACX_negctrl_site142] | 8.49 ± 0.28
TTAAAGGGAATGTATACACACGTTTCTCTATGTTAT [CACACA_site4793] | 8.59 ± 0.31
GTATGTATGTATATATGTACACATTATTATTTAATG [XGTACX_site5802] | 8.78 ± 0.11
ATATACAGAAAAAATTAAAATAAATATGCAAAACAA [CACACA_negctrl_site704] | 8.86 ± 0.32
AAAAATGGTGTTAACACACACATATATATATATATA [CACACA_site571] | 10.2 ± 0.17
ATATATTTCATTTTTGTACACACAACGTTGGAGGGT [CACACA_site8999] | 8.84 ± 0.39
AAATGTTGAAATGATACACACATATATATATATATA [CACACA_site2517] | 10.3 ± 0.32

Sequence | gcPBM binding intensity (ln)
AAATAAAAATTACAAGCATGCATTTTCCTATTTGCA [TGCATGCA_site861] | 8.56 ± 0.46
ATACAAAAGGGGAATACACACACATATATATATATA [CACACA_site8694] | 10.1 ± 0.33
CCTTGCCCCAGGAGTTCACACACATAATAGATTGTC [CACACA_site8138] | 8.82 ± 0.64
TCTTTATATATATATATATGTGTGAATGTTAAGTAT [XGTACX_negctrl_site135] | 8.74 ± 0.33
TAGCTCGTTCGGAGCACACACATATAAATAAATATA [CACACA_site7002] | 8.38 ± 0.52
AACTTACTTGGACATACACACATATAGATTTATATA [CACACA_site7412] | 8.84 ± 0.3
ATATCTTAAATTATTTGTACATATATATATATATAT [XGTACX_site8034] | 10.3 ± 0.27
TTTTTTTTTTTTAATACACACATATTTATATTTATT [CACACA_site7802] | 8.44 ± 0.3
ATATATATATATATATGTACATATTTTTGTTTGATG [XGTACX_site51] | 10.2 ± 0.81
TCAAAAATAAAGATCACACATATATATATATATATA [CACACA_site4381] | 10.2 ± 0.35
TTACATACAATTGGTGTGCACATATATATATATATA | 10.3 ± 0.33
TGGGAAAAAATATATGCACACCCCCCAAAAAAAAAA [CACACA_site8696] | 11.1 ± 0.35
AAATTTATAAAGAACACACACATATAAATATAAATA [CACACA_site6174] | 8.93 ± 0.49
ATATATATATATGCATGTACATATATTTGTTATATC [XGTACX_site3197] | 9.82 ± 0.45
TATATATATATATATAGTACATATTTATATATGAAA [XGTACX_site8488] | 10.1 ± 0.36
GTATATATGTATATATGTACATATATATAATATATT [XGTACX_site56] | 8.5 ± 0.16
ATTTTATTTTCTCACACACACATATATATATATATA [CACACA_site5781] | 10.4 ± 0.4
TAATTCGCAAAAGAAAGAAATTAAGAAAAAGAAAAA [XGTACX_negctrl_site614] | 8.32 ± 0.68
ATATTAAGAATGTATACATGCATATATATATAGTAC [TGCATGCA_site219] | 9.17 ± 0.42
ATAAATAATATAAATACACACTAAAAAAAATATATA [CACACA_site4456] | 8.62 ± 0.54
ATTCATATATTTATTGCATGCAAAGTAAAATAAATA [TGCATGCA_site307] | 10.23 ± 0.099
ATATATATATATATATGTACATACAATTATATTCTC [XGTACX_site1133] | 10.2 ± 0.29

Sequence | gcPBM binding intensity (ln)
TTTTTTTTTTTTTTTTGTACATATTTTAATTTGTTT [XGTACX_site6297] | 8.05 ± 0.4
ATATATATATATATGTGTACATATGTATATATATCT [XGTACX_site2930] | 10.1 ± 0.4
ATAAAAAATATCACATAAAATAAAAAAAGAAAGGAT [XGTACX_negctrl_site294] | 9.06 ± 0.52
ATATAAAAAAAATTTAGTACATATATATATATATAT [XGTACX_site8635] | 10.2 ± 0.48
TATATATGTTTTTATGTACACACTTTTAACCTAAGA [CACACA_site1149] | 8.71 ± 0.36
ATTTAAAATGGTTATACACACATAAAAGGGGAAATG [CACACA_site2649] | 8.95 ± 0.57
CATATACACGAACACACACACATATATATATATATA [CACACA_site4437] | 10.3 ± 0.39
CCAATACATAGAAACTGTACATTATGCATTATACAC [XGTACX_site3531] | 8.79 ± 0.28
TTTTCTTTTAAACATATATATATATATATATATATA [XGTACX_negctrl_site559] | 10.4 ± 0.23
GATATGTGTATAATATGTACATATATATATATATAT [XGTACX_site6531] | 10.2 ± 0.5
ATCTAAACCTTTTGAGCACACATATATATATATATA [CACACA_site8526] | 9.86 ± 0.7
TTATAATATAAAAATAAATAAATAAATAAATAAATA [CACACA_negctrl_site1587] | 8.55 ± 0.11
ATAAAATAAAATTGGTGTACTTTTGATAAAATAAAA [XGTACX_site4264] | 8.24 ± 0.28
TTTATACTTTCAAAATGTACATATATATATATATAT [XGTACX_site6241] | 10.2 ± 0.24
AAAATTAATTATTACAAAAATGAAAAGACATATTTT [GTGCAC_negctrl_site735] | 8.23 ± 0.38
AATAAATTGAAACACACACACACATATATATATATA [CACACA_site848] | 10.2 ± 0.32
TCACACATATATTCATGTACATATTAATATTTCCAT [XGTACX_site5387] | 8.85 ± 0.44
ATTCTTTATTATTCGCCACACACATATATATATATA [CACACA_site9009] | 10.2 ± 0.28
ATATATATATATAAATGTACAGATATATTTTTTATT [XGTACX_site5445] | 10.21 ± 0.078
ACATTTATTTTGAATGGTACACTATTATTATGAAAT [XGTACX_site4384] | 8.36 ± 0.38
